Experimental data from the supplement of paper PMC6555819.

Experiments:
Test in all cases: PBM binding z-score (relative to random genomic background probes); higher = stronger binding; sequences stand for … in GC…GCGATTGACAGCGTAGAATGAAGG
[1] = system: FXR:RXRa (NR concentration 270 nM, RXRa partner concentration 90 nM)
How it was run: (§1)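 Regression normalization was applied to scanned fluorescence from custom Agilent 4×180K protein-binding microarrays. Before scanning, arrays were incubated 1 h with ligand-free nuclear receptor dimers, and binding was detected with antibodies against each partner (one per run). Binding z-scores use the random background probes as reference.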

[2] = system: LXRa:RXRa (NR concentration 270 nM, RXRa partner concentration 90 nM)
How it was run: as §1

[3] = system: LXRa homodimer (NR concentration 270 nM)
How it was run: as §1

[4] = system: LXRb:RXRa (NR concentration 270 nM, RXRa partner concentration 90 nM)
How it was run: as §1

[5] = system: LXRb homodimer (NR concentration 270 nM)
How it was run: as §1

[6] = system: PPARa:RXRa (NR concentration 270 nM, RXRa partner concentration 90 nM)
How it was run: as §1

[7] = system: PPARg:RXRa (NR concentration 180 nM, RXRa partner concentration 90 nM)
How it was run: as §1

[8] = system: PPARg:RXRa 270nM:90nM, anti-RXR (NR concentration 270 nM, RXRa partner concentration 90 nM)
How it was run: as §1

[9] = system: PPARg:RXRa 30nM:10nM, anti-RXR (NR concentration 30 nM, RXRa partner concentration 10 nM)
How it was run: as §1

[10] = system: PPARg:RXRa 90nM:30nM, anti-RXR (NR concentration 90 nM, RXRa partner concentration 30 nM)
How it was run: as §1

CCTCGGAGGTCAGAAGGTCAGAGCTGTCCGCTTT
PBM binding z-score [1]: 5.84 | PBM binding z-score [2]: 4.89 | PBM binding z-score [3]: 1.19 | PBM binding z-score [4]: 3.83 | PBM binding z-score [5]: 0.259 | PBM binding z-score [6]: 4.92 | PBM binding z-score [7]: 3.38 | PBM binding z-score [8]: 5.24 | PBM binding z-score [9]: 1.27 | PBM binding z-score [10]: 3.92

CGTCCGAGGTCAATGCTAGGTCAGTGAAAGCATT
PBM binding z-score [1]: 7.31 | PBM binding z-score [2]: 5.94 | PBM binding z-score [3]: 2.78 | PBM binding z-score [4]: 5.22 | PBM binding z-score [5]: 1.08 | PBM binding z-score [6]: 5.78 | PBM binding z-score [7]: 5.25 | PBM binding z-score [8]: 5.35 | PBM binding z-score [9]: 1.89 | PBM binding z-score [10]: 4.18

GATACAGGGGCAAGGCCAGAGTACGCGTATTGAT
PBM binding z-score [1]: -0.0183 | PBM binding z-score [2]: -0.167 | PBM binding z-score [3]: -0.13 | PBM binding z-score [4]: 0.382 | PBM binding z-score [5]: -0.692 | PBM binding z-score [6]: 0.546 | PBM binding z-score [7]: 0.875 | PBM binding z-score [8]: 0.31 | PBM binding z-score [9]: 0.0579 | PBM binding z-score [10]: 0.23

CCTACTGGGCCAAGGTCATTGAGCAGTCAAAGCA
PBM binding z-score [1]: 3.17 | PBM binding z-score [2]: 3.17 | PBM binding z-score [3]: 0.657 | PBM binding z-score [4]: 2.72 | PBM binding z-score [5]: -0.573 | PBM binding z-score [6]: 4.19 | PBM binding z-score [7]: 4.27 | PBM binding z-score [8]: 4.54 | PBM binding z-score [9]: 1.77 | PBM binding z-score [10]: 3.8

ATATATAGGTTAGGGTCATTCAGAAAGTAGGGAA
PBM binding z-score [1]: 5.26 | PBM binding z-score [2]: 4.34 | PBM binding z-score [3]: 1.79 | PBM binding z-score [4]: 4.71 | PBM binding z-score [5]: 2.26 | PBM binding z-score [6]: 5.6 | PBM binding z-score [7]: 8.16 | PBM binding z-score [8]: 6.57 | PBM binding z-score [9]: 4.73 | PBM binding z-score [10]: 6.58

ATATGTAGGTTAGGCTCATTCAGAAAGTAGGGAA
PBM binding z-score [1]: -0.281 | PBM binding z-score [2]: -0.0164 | PBM binding z-score [3]: -0.0399 | PBM binding z-score [4]: 0.129 | PBM binding z-score [5]: 0.223 | PBM binding z-score [6]: 2.21 | PBM binding z-score [7]: 2.96 | PBM binding z-score [8]: 2.43 | PBM binding z-score [9]: 0.952 | PBM binding z-score [10]: 1.84

CGAACTAGGTGATTGACAGGACAGTGAATAGTAA
PBM binding z-score [1]: 0.0682 | PBM binding z-score [2]: -0.0591 | PBM binding z-score [3]: 0.0308 | PBM binding z-score [4]: -0.196 | PBM binding z-score [5]: -0.394 | PBM binding z-score [6]: 1.81 | PBM binding z-score [7]: 2.2 | PBM binding z-score [8]: 1.57 | PBM binding z-score [9]: 0.548 | PBM binding z-score [10]: 1.06

CAAACTAGGTCACAGAGGTCAACGTCCGTGCGTA
PBM binding z-score [1]: 7.51 | PBM binding z-score [2]: 6.49 | PBM binding z-score [3]: 6.37 | PBM binding z-score [4]: 5.93 | PBM binding z-score [5]: 1.62 | PBM binding z-score [6]: 6.75 | PBM binding z-score [7]: 10.3 | PBM binding z-score [8]: 8.36 | PBM binding z-score [9]: 6.69 | PBM binding z-score [10]: 8.46

CAAACTAGGTCACGAAAGGTCAAAGCCGAATGAC
PBM binding z-score [1]: 7.72 | PBM binding z-score [2]: 8.31 | PBM binding z-score [3]: 8.03 | PBM binding z-score [4]: 7.21 | PBM binding z-score [5]: 2.38 | PBM binding z-score [6]: 6.89 | PBM binding z-score [7]: 10.6 | PBM binding z-score [8]: 8.43 | PBM binding z-score [9]: 7.38 | PBM binding z-score [10]: 8.99

AGTAGCAGGCCAAGGGTCACTCAAGATTAGTCCG
PBM binding z-score [1]: 2.36 | PBM binding z-score [2]: 2.53 | PBM binding z-score [3]: 0.22 | PBM binding z-score [4]: 2.8 | PBM binding z-score [5]: -0.43 | PBM binding z-score [6]: 4.63 | PBM binding z-score [7]: 7.54 | PBM binding z-score [8]: 7.15 | PBM binding z-score [9]: 6.3 | PBM binding z-score [10]: 7.51

CGTCTAAGGTCAAGGTCAGTGAAAGAGACTCGAA
PBM binding z-score [1]: 8.18 | PBM binding z-score [2]: 6.22 | PBM binding z-score [3]: 1.33 | PBM binding z-score [4]: 5.02 | PBM binding z-score [5]: 1.18 | PBM binding z-score [6]: 6.43 | PBM binding z-score [7]: 6.86 | PBM binding z-score [8]: 6.78 | PBM binding z-score [9]: 3.43 | PBM binding z-score [10]: 5.94

CCTACTGGGCCATCAGGTGATTGATATCAACGTT
PBM binding z-score [1]: -0.454 | PBM binding z-score [2]: -0.704 | PBM binding z-score [3]: -0.341 | PBM binding z-score [4]: -0.438 | PBM binding z-score [5]: -0.864 | PBM binding z-score [6]: 0.426 | PBM binding z-score [7]: 1.29 | PBM binding z-score [8]: 1.63 | PBM binding z-score [9]: 0.102 | PBM binding z-score [10]: 1.27

CGAACTAGGTCAAAAGACAGTGAAAGGCGACGTA
PBM binding z-score [1]: 3.09 | PBM binding z-score [2]: 2.03 | PBM binding z-score [3]: -0.16 | PBM binding z-score [4]: 1.47 | PBM binding z-score [5]: -0.191 | PBM binding z-score [6]: 4.46 | PBM binding z-score [7]: 8.06 | PBM binding z-score [8]: 7.08 | PBM binding z-score [9]: 5.52 | PBM binding z-score [10]: 7.26

CCTACTGGGCCAAAGGTCCTTGATTCCAATGCTC
PBM binding z-score [1]: -0.0555 | PBM binding z-score [2]: -0.225 | PBM binding z-score [3]: -0.404 | PBM binding z-score [4]: 0.0817 | PBM binding z-score [5]: -0.832 | PBM binding z-score [6]: 3.84 | PBM binding z-score [7]: 8.78 | PBM binding z-score [8]: 8.68 | PBM binding z-score [9]: 8.07 | PBM binding z-score [10]: 8.91

ACTAATTGGTCAGCTGAGGTCACACACAATTCGG
PBM binding z-score [1]: 3.46 | PBM binding z-score [2]: 3.25 | PBM binding z-score [3]: 2.59 | PBM binding z-score [4]: 3.68 | PBM binding z-score [5]: 1.15 | PBM binding z-score [6]: 4.06 | PBM binding z-score [7]: 2.17 | PBM binding z-score [8]: 2.77 | PBM binding z-score [9]: 1.23 | PBM binding z-score [10]: 1.88

CGAACTAGGTCACCAGGACACTGAAGAGGTTGGA
PBM binding z-score [1]: 3.92 | PBM binding z-score [2]: 2.61 | PBM binding z-score [3]: 0.155 | PBM binding z-score [4]: 1.95 | PBM binding z-score [5]: -0.211 | PBM binding z-score [6]: 5.31 | PBM binding z-score [7]: 8.46 | PBM binding z-score [8]: 7.07 | PBM binding z-score [9]: 4.81 | PBM binding z-score [10]: 6.92

GATAGTTGGTCAGTAAAAGGTCACACACCGGTCG
PBM binding z-score [1]: 3.47 | PBM binding z-score [2]: 4.21 | PBM binding z-score [3]: 4.89 | PBM binding z-score [4]: 4.06 | PBM binding z-score [5]: 0.786 | PBM binding z-score [6]: 4.57 | PBM binding z-score [7]: 3.46 | PBM binding z-score [8]: 4.68 | PBM binding z-score [9]: 2.35 | PBM binding z-score [10]: 3.8

CGAACTAGGTCACCAGAACAGTGAAGAGGTTGGA
PBM binding z-score [1]: 3.61 | PBM binding z-score [2]: 2.14 | PBM binding z-score [3]: -0.204 | PBM binding z-score [4]: 1.65 | PBM binding z-score [5]: -0.116 | PBM binding z-score [6]: 5.2 | PBM binding z-score [7]: 8.46 | PBM binding z-score [8]: 6.91 | PBM binding z-score [9]: 5.08 | PBM binding z-score [10]: 6.61

ATATGTAGGTTACGGTCATTCAGAAAGTAGGGAA
PBM binding z-score [1]: 2.04 | PBM binding z-score [2]: 2.49 | PBM binding z-score [3]: 1.64 | PBM binding z-score [4]: 1.74 | PBM binding z-score [5]: 1.02 | PBM binding z-score [6]: 4.35 | PBM binding z-score [7]: 7.06 | PBM binding z-score [8]: 5.67 | PBM binding z-score [9]: 3.24 | PBM binding z-score [10]: 5.02

CAAACTAGGTCACAGAGGTCAAACTCCGTGCGTA
PBM binding z-score [1]: 7.52 | PBM binding z-score [2]: 6.77 | PBM binding z-score [3]: 8.67 | PBM binding z-score [4]: 6.55 | PBM binding z-score [5]: 2.84 | PBM binding z-score [6]: 6.69 | PBM binding z-score [7]: 10.2 | PBM binding z-score [8]: 8.44 | PBM binding z-score [9]: 7.14 | PBM binding z-score [10]: 8.85

CGAACTAGGTTAAAGGACAGTGAAAGGCGACGTA
PBM binding z-score [1]: -0.0523 | PBM binding z-score [2]: 0.122 | PBM binding z-score [3]: -0.254 | PBM binding z-score [4]: 0.129 | PBM binding z-score [5]: -0.736 | PBM binding z-score [6]: 3.82 | PBM binding z-score [7]: 7.8 | PBM binding z-score [8]: 7.53 | PBM binding z-score [9]: 7.49 | PBM binding z-score [10]: 8.79

CGAACTAGGTCAACAGGACAGTGAAGAGGTTGGA
PBM binding z-score [1]: 3.71 | PBM binding z-score [2]: 2.37 | PBM binding z-score [3]: 0.16 | PBM binding z-score [4]: 1.55 | PBM binding z-score [5]: -0.34 | PBM binding z-score [6]: 4.7 | PBM binding z-score [7]: 7.52 | PBM binding z-score [8]: 6.53 | PBM binding z-score [9]: 4.22 | PBM binding z-score [10]: 6.18

ATATGTAGGATAGGGTCATTCAGAAAGTAGGGAA
PBM binding z-score [1]: 3.78 | PBM binding z-score [2]: 3.12 | PBM binding z-score [3]: 0.63 | PBM binding z-score [4]: 3.55 | PBM binding z-score [5]: 1.08 | PBM binding z-score [6]: 4.62 | PBM binding z-score [7]: 4.04 | PBM binding z-score [8]: 3.78 | PBM binding z-score [9]: 1.71 | PBM binding z-score [10]: 3.29

ATCGAAAGGTCGTGAGGTGTGTATACAGAAAGGC
PBM binding z-score [1]: 5.39 | PBM binding z-score [2]: 4.05 | PBM binding z-score [3]: 0.0507 | PBM binding z-score [4]: 3.03 | PBM binding z-score [5]: 0.423 | PBM binding z-score [6]: 4.94 | PBM binding z-score [7]: 3.6 | PBM binding z-score [8]: 3.97 | PBM binding z-score [9]: 1.61 | PBM binding z-score [10]: 2.81
